Experimental data: PMC7862700, “An all-to-all approach to the identification of sequence-specific readers for epigenetic DNA modifications on cytosine”

Key:
Experiment in all cases: DAPPL (digital affinity profiling via proximity ligation, sequencing); 10 mM Tris-HCl pH 7.5, 50 mM NaCl, 1 mM DTT, 4% glycerol, room temperature, 30 min; GST-TFs on glutathione beads, 16-mer random dsDNA library, 0.1% formaldehyde crosslink after washing; high values mean tight binding
Details in all cases: protein: recombinant; tags: N-terminal GST; dsDNA, one strand shown
[1] = target: ELF4 (Homo sapiens, UniProt Q99607 1-663)
Chain of ELF4 (Q99607 whole entry, the tested form may be a part): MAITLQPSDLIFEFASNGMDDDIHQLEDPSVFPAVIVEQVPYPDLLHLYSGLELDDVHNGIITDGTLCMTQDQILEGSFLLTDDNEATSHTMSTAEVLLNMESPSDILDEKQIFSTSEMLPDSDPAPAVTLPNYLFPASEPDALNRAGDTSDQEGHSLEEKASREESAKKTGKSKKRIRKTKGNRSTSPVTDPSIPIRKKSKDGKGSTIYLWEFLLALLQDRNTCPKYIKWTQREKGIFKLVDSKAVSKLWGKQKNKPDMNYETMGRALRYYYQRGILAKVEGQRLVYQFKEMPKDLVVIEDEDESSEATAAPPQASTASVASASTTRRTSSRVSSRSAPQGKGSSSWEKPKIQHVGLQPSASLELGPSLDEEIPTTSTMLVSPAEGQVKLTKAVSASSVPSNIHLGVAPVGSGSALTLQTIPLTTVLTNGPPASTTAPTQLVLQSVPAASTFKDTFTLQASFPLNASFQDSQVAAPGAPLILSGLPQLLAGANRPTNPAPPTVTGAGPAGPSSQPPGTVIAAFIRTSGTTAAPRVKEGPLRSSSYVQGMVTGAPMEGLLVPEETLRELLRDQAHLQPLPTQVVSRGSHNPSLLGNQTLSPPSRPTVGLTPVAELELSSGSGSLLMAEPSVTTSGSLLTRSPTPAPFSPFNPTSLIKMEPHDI
How it was run: (§1)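 Binding signal is defined as a hexamer's read frequency for one factor over its frequency for the tag-only sample. To obtain reads, GST-fused human transcription factors were expressed in yeast, captured on glutathione beads, barcoded with DNA and pooled with that sample. Pools met 200 nmole of a 16-mer random double-stranded DNA library in Tris/NaCl/DTT/glycerol buffer for 30 min at room temperature before washing, 0.1% formaldehyde crosslinking, proximity ligation (BsaI/T4 ligase, 1 h, 37 °C), PCR and Illumina NextSeq500 sequencing.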

[2] = target: T1, ETV2 (Homo sapiens, UniProt O00321 1-342)
T1 sequence: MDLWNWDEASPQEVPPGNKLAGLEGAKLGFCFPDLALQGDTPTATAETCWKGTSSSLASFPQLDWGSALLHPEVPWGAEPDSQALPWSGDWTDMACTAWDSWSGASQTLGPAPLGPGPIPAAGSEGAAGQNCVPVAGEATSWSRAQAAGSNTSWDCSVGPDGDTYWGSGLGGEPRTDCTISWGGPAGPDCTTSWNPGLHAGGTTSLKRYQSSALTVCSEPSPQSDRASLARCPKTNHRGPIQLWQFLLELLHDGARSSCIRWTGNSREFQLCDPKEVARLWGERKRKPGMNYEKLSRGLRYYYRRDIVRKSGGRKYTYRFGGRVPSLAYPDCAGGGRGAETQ
How it was run: as §1

[3] = target: T2, ELF3 (Homo sapiens, UniProt P78545 1-371)
T2 sequence: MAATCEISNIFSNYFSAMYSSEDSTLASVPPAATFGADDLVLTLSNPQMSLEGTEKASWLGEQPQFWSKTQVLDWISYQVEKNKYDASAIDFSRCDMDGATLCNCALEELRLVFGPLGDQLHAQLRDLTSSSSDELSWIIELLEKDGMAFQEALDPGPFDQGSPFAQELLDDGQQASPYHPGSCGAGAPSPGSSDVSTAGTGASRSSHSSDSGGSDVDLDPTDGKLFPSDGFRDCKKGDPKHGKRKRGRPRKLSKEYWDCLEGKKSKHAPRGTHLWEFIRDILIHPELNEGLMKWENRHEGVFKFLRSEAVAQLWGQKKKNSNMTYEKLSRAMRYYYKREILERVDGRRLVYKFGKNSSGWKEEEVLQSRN
How it was run: as §1

[4] = target: ETV1 (Homo sapiens, UniProt P50549 1-477)
Chain of ETV1 (P50549 whole entry): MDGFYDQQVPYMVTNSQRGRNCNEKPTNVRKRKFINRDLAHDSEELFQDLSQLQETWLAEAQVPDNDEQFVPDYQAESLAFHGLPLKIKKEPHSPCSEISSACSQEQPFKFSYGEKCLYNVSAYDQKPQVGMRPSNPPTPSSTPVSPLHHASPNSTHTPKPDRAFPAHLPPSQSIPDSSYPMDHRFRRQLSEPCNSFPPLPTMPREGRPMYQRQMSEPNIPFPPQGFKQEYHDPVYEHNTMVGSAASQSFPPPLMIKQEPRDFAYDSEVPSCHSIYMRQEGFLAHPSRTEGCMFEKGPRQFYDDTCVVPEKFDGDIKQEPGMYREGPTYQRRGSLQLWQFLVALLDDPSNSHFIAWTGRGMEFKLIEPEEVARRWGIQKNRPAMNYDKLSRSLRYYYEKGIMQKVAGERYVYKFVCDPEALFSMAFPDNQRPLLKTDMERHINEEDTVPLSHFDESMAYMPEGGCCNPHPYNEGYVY
How it was run: as §1

[5] = target: T3, ERF (Homo sapiens, UniProt P50548 1-548)
T3 sequence: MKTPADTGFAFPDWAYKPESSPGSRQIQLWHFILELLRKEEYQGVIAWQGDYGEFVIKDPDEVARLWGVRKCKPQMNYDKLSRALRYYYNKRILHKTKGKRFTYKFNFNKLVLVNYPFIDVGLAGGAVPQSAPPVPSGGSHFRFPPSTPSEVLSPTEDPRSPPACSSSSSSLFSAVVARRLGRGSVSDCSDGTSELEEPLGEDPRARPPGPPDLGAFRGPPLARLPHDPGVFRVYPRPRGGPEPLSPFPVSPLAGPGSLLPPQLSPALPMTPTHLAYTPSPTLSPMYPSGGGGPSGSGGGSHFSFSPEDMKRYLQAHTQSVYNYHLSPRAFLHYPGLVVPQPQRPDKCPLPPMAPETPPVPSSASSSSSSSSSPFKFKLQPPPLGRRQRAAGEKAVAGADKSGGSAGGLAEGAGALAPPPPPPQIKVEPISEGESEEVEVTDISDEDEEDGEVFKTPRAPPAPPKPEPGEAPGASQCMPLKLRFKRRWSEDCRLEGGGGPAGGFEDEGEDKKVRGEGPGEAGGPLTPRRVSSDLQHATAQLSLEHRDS
How it was run: as §1

[6] = target: T4, ETV3L (Homo sapiens, UniProt Q6ZN32 1-361)
T4 sequence: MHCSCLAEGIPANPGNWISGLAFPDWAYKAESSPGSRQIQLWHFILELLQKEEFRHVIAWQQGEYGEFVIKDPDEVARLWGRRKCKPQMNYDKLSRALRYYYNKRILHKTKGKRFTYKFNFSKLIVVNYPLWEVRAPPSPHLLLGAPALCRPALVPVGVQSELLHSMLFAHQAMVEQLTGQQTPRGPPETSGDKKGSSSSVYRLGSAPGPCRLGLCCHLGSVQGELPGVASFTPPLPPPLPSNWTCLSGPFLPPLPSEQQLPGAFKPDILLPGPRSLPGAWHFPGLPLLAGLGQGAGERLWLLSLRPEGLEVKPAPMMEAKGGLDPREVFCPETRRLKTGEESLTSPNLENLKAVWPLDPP
How it was run: as §1

[7] = target: T5, ETS2 (Homo sapiens, UniProt P15036 1-469)
T5 sequence: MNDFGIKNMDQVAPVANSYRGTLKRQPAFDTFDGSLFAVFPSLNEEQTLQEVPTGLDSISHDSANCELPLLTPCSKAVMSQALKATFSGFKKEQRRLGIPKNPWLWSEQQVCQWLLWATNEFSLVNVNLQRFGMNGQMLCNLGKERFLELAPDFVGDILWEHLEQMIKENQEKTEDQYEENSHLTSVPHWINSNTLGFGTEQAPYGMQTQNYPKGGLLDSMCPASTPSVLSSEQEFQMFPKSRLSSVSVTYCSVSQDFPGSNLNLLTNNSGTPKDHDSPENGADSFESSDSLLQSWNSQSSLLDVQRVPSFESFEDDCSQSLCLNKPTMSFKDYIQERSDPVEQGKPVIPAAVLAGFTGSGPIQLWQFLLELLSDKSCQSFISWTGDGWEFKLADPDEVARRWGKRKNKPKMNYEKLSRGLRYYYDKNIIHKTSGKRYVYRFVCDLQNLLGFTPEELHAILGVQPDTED
How it was run: as §1

[8] = target: T6, ETV7 (Homo sapiens, UniProt Q9Y603 1-341)
T6 sequence: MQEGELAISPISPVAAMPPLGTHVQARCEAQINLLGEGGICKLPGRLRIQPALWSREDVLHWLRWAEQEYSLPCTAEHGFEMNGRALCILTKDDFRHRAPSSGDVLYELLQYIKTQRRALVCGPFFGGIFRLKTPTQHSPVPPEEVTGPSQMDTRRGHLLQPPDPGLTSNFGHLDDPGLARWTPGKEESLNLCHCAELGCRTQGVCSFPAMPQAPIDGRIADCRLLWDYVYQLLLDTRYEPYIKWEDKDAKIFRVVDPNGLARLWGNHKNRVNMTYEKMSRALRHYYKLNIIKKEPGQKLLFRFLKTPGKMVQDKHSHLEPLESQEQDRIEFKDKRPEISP
How it was run: as §1

[9] = target: T7, ETV3 (Homo sapiens, UniProt P41162-2 1-143)
T7 sequence: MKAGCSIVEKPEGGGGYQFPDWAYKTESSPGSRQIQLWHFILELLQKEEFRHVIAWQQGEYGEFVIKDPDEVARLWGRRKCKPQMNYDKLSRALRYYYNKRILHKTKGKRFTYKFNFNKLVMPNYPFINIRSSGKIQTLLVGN
How it was run: as §1

[10] = target: ETV6 (Homo sapiens, UniProt P41212 1-452)
Chain of ETV6 (P41212 whole entry): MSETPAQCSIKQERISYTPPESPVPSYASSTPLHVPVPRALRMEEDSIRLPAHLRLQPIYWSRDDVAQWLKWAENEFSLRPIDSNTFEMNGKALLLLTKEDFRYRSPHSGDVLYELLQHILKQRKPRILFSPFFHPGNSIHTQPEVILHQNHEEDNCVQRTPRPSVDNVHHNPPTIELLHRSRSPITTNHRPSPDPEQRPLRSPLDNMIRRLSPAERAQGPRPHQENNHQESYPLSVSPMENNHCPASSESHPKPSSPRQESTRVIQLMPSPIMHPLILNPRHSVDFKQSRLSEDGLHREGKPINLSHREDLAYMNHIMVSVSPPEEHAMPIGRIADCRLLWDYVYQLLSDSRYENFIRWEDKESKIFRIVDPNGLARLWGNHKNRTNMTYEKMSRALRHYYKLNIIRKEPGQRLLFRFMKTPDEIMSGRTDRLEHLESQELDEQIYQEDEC
How it was run: as §1

CCAACC
binding signal [1]: 1.15 fold enrichment (6-mer frequency, TF over GST control) | binding signal [2]: 1.08 fold enrichment (6-mer frequency, TF over GST control) | binding signal [3]: 1.08 fold enrichment (6-mer frequency, TF over GST control) | binding signal [4]: 1.04 fold enrichment (6-mer frequency, TF over GST control) | binding signal [5]: 1.14 fold enrichment (6-mer frequency, TF over GST control) | binding signal [6]: 1.09 fold enrichment (6-mer frequency, TF over GST control) | binding signal [7]: 1.18 fold enrichment (6-mer frequency, TF over GST control) | binding signal [8]: 1.07 fold enrichment (6-mer frequency, TF over GST control) | binding signal [9]: 1.11 fold enrichment (6-mer frequency, TF over GST control) | binding signal [10]: 1.08 fold enrichment (6-mer frequency, TF over GST control)
